Source: the supplement of paper PMC6555819

What was measured:
Assay in all cases: PBM binding z-score (relative to random genomic background probes); higher = stronger binding; sequences stand for … in GC…GCGATTGACAGCGTAGAATGAAGG
[1] = tested on: FXR:RXRa (NR concentration 270 nM, RXRa partner concentration 90 nM)
Procedure, shortened: (§1)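 Each nuclear receptor dimer, without ligand, was incubated for 1 h on custom Agilent 4×180K protein-binding microarrays. Binding was detected with antibodies against each partner (one per run), and scanned fluorescence was regression-normalized. The binding z-scores are referenced to random human genomic background probes.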

[2] = tested on: LXRa:RXRa (NR concentration 270 nM, RXRa partner concentration 90 nM)
Procedure, shortened: as §1

[3] = tested on: LXRa homodimer (NR concentration 270 nM)
Procedure, shortened: as §1

[4] = tested on: LXRb:RXRa (NR concentration 270 nM, RXRa partner concentration 90 nM)
Procedure, shortened: as §1

[5] = tested on: LXRb homodimer (NR concentration 270 nM)
Procedure, shortened: as §1

[6] = tested on: PPARa:RXRa (NR concentration 270 nM, RXRa partner concentration 90 nM)
Procedure, shortened: as §1

[7] = tested on: PPARg:RXRa (NR concentration 180 nM, RXRa partner concentration 90 nM)
Procedure, shortened: as §1

[8] = tested on: PPARg:RXRa 270nM:90nM, anti-RXR (NR concentration 270 nM, RXRa partner concentration 90 nM)
Procedure, shortened: as §1

[9] = tested on: PPARg:RXRa 30nM:10nM, anti-RXR (NR concentration 30 nM, RXRa partner concentration 10 nM)
Procedure, shortened: as §1

[10] = tested on: PPARg:RXRa 90nM:30nM, anti-RXR (NR concentration 90 nM, RXRa partner concentration 30 nM)
Procedure, shortened: as §1

[11] = tested on: PPARg:RXRa DBDmut IVT, anti-RXR (DBD mutation: RXRa K156A/R161A, NR concentration 270 nM, RXRa partner concentration 90 nM)
Procedure, shortened: as §1

[12] = tested on: PPARg:RXRa IVT, anti-PPARg (NR concentration 270 nM, RXRa partner concentration 90 nM)
Procedure, shortened: as §1

[13] = tested on: PPARg DBDmut:RXRa IVT, anti-PPARg (DBD mutation: PPARg1 K132A/R137A, NR concentration 270 nM, RXRa partner concentration 90 nM)
Procedure, shortened: as §1

[14] = tested on: PPARg DBDmut IVT, anti-PPARg (DBD mutation: PPARg1 K132A/R137A, NR concentration 270 nM)
Procedure, shortened: as §1

[15] = tested on: PPARg homodimer (NR concentration 180 nM)
Procedure, shortened: as §1

[16] = tested on: PXR:RXRa (NR concentration 270 nM, RXRa partner concentration 90 nM)
Procedure, shortened: as §1

[17] = tested on: PXR homodimer (NR concentration 270 nM)
Procedure, shortened: as §1

[18] = tested on: RARa:RXR (NR concentration 270 nM, RXRa partner concentration 90 nM)
Procedure, shortened: as §1

[19] = tested on: RARa homodimer (NR concentration 270 nM)
Procedure, shortened: as §1

[20] = tested on: RARb:RXRa (NR concentration 270 nM, RXRa partner concentration 90 nM)
Procedure, shortened: as §1

Sequence	PBM binding z-score [1]	PBM binding z-score [2]	PBM binding z-score [3]	PBM binding z-score [4]	PBM binding z-score [5]	PBM binding z-score [6]	PBM binding z-score [7]	PBM binding z-score [8]	PBM binding z-score [9]	PBM binding z-score [10]	PBM binding z-score [11]	PBM binding z-score [12]	PBM binding z-score [13]	PBM binding z-score [14]	PBM binding z-score [15]	PBM binding z-score [16]	PBM binding z-score [17]	PBM binding z-score [18]	PBM binding z-score [19]	PBM binding z-score [20]
GCAGACAGGTGCAACGCAGGTAACTCAGGGTGGC	-0.722	-0.509	-0.668	-0.958	-1.31	-0.475	0.119	-0.844	-0.761	-0.904	-0.637	-0.593	-1.75	-1.51	-0.974	-0.377	-0.796	0.0404	-1.09	-0.3
CCTACTTGGCCAAGGTCATTGATCAGTCAAAGCA	3.65	4.26	1.93	3.87	1.21	4	1.27	2.15	0.389	1.41	1.37	2.08	-0.0462	-0.266	2.44	3.9	1.45	3.57	1.49	3.49
AGAACGAGGGCTATGAGTTGATAGCACGGGTGGC	-0.355	-0.47	-0.658	-0.828	-0.486	-0.335	0.792	0.00243	-0.297	0.151	0.434	-0.14	-0.172	-1.35	-0.607	-0.351	0.0434	-0.584	0.201	-0.0296
AGAATGAAGTTATTAAGATCAGGGAATTGCGGTC	-0.377	-0.535	-0.241	-0.514	-0.42	-0.386	0.173	-0.222	0.106	0.114	-0.0627	-0.0866	0.409	0.313	0.538	-0.219	0.044	0.183	0.224	-0.286
CTCGAAAGGTCGTGCTCAGGTGACTATACCAAAC	5.25	3.88	0.561	3.69	0.323	4.97	2.84	3.95	1.46	2.76	1.01	2.13	-0.324	0.674	1.85	3.67	0.399	4.75	0.319	4
ACTAGCAAGCCAAGGGTCACTCAAGATTAGTCCG	2.21	2.75	0.27	2.66	-0.201	3.53	3.39	4.44	2.1	4.11	-0.0877	1.46	-0.235	-0.0767	1.68	3.01	0.0127	3.79	0.419	3.11
ATCTCTAGGTAAGACCCAGTTCAGTGAAGAACGC	0.43	0.778	0.612	0.599	0.872	0.54	0.457	0.208	0.196	0.526	2.24	1.79	0.676	0.699	0.695	0.9	1.45	0.59	0.821	0.371
AGAACGAGGGCACGATGAGTTGATAGCAGAGTAG	0.874	0.721	-0.147	0.286	-0.796	2.29	2.6	2.02	0.778	1.51	3.75	3.91	0.853	0.0308	0.364	1.17	0.453	1.01	-0.256	2.32
GCTCGGAGGTCAAGGTCAGAGCTTTGTCCGTAGA	7.3	5.97	1.81	4.82	1.33	5.76	6.41	6.35	2.69	5.23	3.94	4.68	-0.342	-0.512	4.12	5.61	1.32	6.17	2.29	5.37
ATACGTAGGTTAGCTGGGGTCATTCAGACTAGGC	5.03	5.91	2.24	4.72	0.757	4.24	1.72	2.91	0.452	1.55	0.981	1.51	0.0785	0.0192	1.82	6.17	4.22	5.33	0.497	2.93
CCTCGGAGGACCACAGGAGGTCAGAGCTGCCAGA	0.729	1.79	0.525	1.3	-0.715	1.97	0.00464	0.0668	-0.599	-0.575	-0.849	-0.16	-0.752	-1.46	1.3	2.22	0.21	2.45	0.245	2.18
CCTGCTAGGTCAATCGTCAGCTAAAGCAGCTCGC	3.35	2.19	-0.244	1.57	0.108	2.85	1.39	2.18	-0.19	1.39	4.52	3.19	-0.719	-1.31	0.995	0.842	-0.551	1.58	-0.666	3.63
ACTTACGGGTCAACGAGGGTATAGCACGCGTATA	6.96	4.31	0.258	3.79	0.591	5.61	5.35	5.06	1.72	3.63	2.86	3.73	1.66	1.29	2.05	4.29	1.09	4.78	0.643	4.05
ACAGACAGGTGAGTGAAGGAAACTCAGCTGGACG	-0.54	-0.517	-0.15	-0.792	-0.646	-1.08	0.519	-0.724	-0.177	-0.368	0.214	0.274	-0.163	-1.04	-0.703	-0.793	-0.677	-0.777	-0.124	-0.0129
